Target: PUM1 PUF domain R5-RYV (Homo sapiens, UniProt Q14671 828-1176, C1007R;R1008Y;Q1011V)
Experiment: yeast three-hybrid, YBZ-1, SC-Leu-His + 0.5 mM 3-AT, 4 days
Conditions: tags: N-Gal4 AD-HA kept; label: inside an RPR1-promoter hybrid RNA with tandem MS2 sites; ssRNA
In short: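 The interaction score is the log change in variant frequency from input to selection. Scores were computed in log2 with a pseudocount of 1 for absent variants, using Illumina sequencing of PCR-amplified repeat regions. The input came from four days on SC-Leu and the selection from four days on SC-Leu-His + 0.5 mM 3-AT. The cells were strain YBZ-1 (LexA–MS2 coat fusion, HIS3 reporter) co-expressing Pumilio-1 PUF domain libraries and matching RNA elements from a centromeric plasmid.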

Row | Sequence | binding signal
1 | GGCUAGAACUAGUGGAUCCCCCGGCGCCCGGCGGCUCGAGCCCGGGUAAGUGUAAAUAGUCUGCAUGCCGCCGGGCGCCAUGCCUGCAGGUCGACUCUAGAAAACAUG | 1.83 log2 enrichment (interaction score)
2 | GGCUAGAACUAGUGGAUCCCCCGGCGCCCGGCGGCUCGAGCCCGGGUAAGUGUGAAUAGUCUGCAUGCCGCCGGGCGCCAUGCCUGCAGGUCGACUCUAGAAAACAUG | 2.35 log2 enrichment (interaction score)
3 | GGCUAGAACUAGUGGAUCCCCCGGCGCCCGGCGGCUCGAGCCCGGGUAAGUGUUAAUAGUCUGCAUGCCGCCGGGCGCCAUGCCUGCAGGUCGACUCUAGAAAACAUG | 4.93 log2 enrichment (interaction score)
4 | GGCUAGAACUAGUGGAUCCCCCGGCGCCCGGCGGCUCGAGCCCGGGUAAGUGUCAAUAGUCUGCAUGCCGCCGGGCGCCAUGCCUGCAGGUCGACUCUAGAAAACAUG | 5.29 log2 enrichment (interaction score)
